Results on 25 compounds are retold here after PubChem BioAssay AID430 (Sanford-Burnham Center for Chemical Genomics, 2006).

The structures appear in SMILES notation. The whole screen tested about 63,000 compounds, of which about 1,100 (1.7%) were called active. For the sample, actives were picked, then their nearest neighbours and some compounds at random. Measured potencies and affinities stand elsewhere. A number with no mark means an inactive call. No stated cut-off is given here; in the data, active means cytotoxicity above about 50%; inactive means the rest.

The nature of this assay: HPDE-C7 pancreatic duct cell viability loss – fluorescence, HTS (AID 430).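 Further: cells exposed to compound for 48 hours before viability readout; 0% = vehicle and 100% = reference cytotoxic drug.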 Particulars: HPDE-C7 pancreatic duct cells viability, at 10 µM, stronger effect = higher value.
Turning to `CN1CCN(Cc2cc(COCc3ccccc3)c3cccnc3c2O)CC1`, the cytotoxicity is -9.2%.

Consider `Cc1cc(NC(=O)CSc2nnc3c(C)cc4cc(C)c(C)cc4n23)no1`, for which the cytotoxicity was 6.8%.

`COc1ccc(-c2cnc(N)nc2-c2ccc(OC)cc2O)cc1`: the cytotoxicity is -4%.

As to `NC1=NC2(CCN(Cc3ccccc3)CC2)n2c(nc3ccccc32)N1`, the cytotoxicity was 0.8%.

Consider `Cc1ccc(Cn2nc(C)c(NC(=O)c3cc(-c4ccc5c(c4)OCO5)on3)c2C)cc1`, for which the cytotoxicity was 16.2%.

`COc1ccc(C2=CC(c3ccc(C)cc3)n3nnnc3N2)cc1` (stereo not given): the cytotoxicity was -1.9%.

For the compound `COCCCNC(=O)CCCn1c(=O)[nH]c2ccccc2c1=O`, the cytotoxicity is -15.8%.

`C=CCn1c(NCCO)nc2sc3c(c2c1=O)CCC3`: the cytotoxicity was 62.9% (active).

As to `O=C(CN(Cc1ccco1)C(=O)CNS(=O)(=O)c1ccc(Cl)cc1)NCc1ccc(F)cc1`, the cytotoxicity was 70% (active).

Take `CCOc1ccc(-c2nnc3n2N=C(c2ccc(OC)cc2)CS3)cc1`: the cytotoxicity is 0.1%.

Regarding `COc1cc(/C=C/C2=NC(=O)C(C)(C)O2)ccc1O`, the cytotoxicity was 53.4% (active).

In the case of `CC(=O)NC(C)C(=O)OCC(=O)c1ccc(Cl)s1` (stereo not given), the cytotoxicity was -1.2%.

Take `Cn1c(=Nc2ccc(N3CCOCC3)cc2)ccc2ccccc21`: the cytotoxicity was 0.9%.

Take `CC(C)(C)c1cc(C(=S)N2CCN(CCO)CC2)cc(C(C)(C)C)c1O`: the cytotoxicity was -4.1%.

`O=C(CSc1nnc(-c2ccco2)o1)NC(=O)C1COc2ccccc2O1` (stereo not given): the cytotoxicity is -12.2%.

As to `CCN(CC)S(=O)(=O)c1cccc(-c2nnc(SCC#N)n2Cc2ccccc2)c1`, the cytotoxicity is 3.5%.

As to `CCOC(=O)c1oc2ccc(S(=O)(=O)N3CCC(C)CC3)cc2c1C`, the cytotoxicity was 16.8%.

Consider `CCOc1cccc(-n2nnnc2-c2ccc(OC)cc2)c1`, for which the cytotoxicity is 56.8% (active).

As for `CCSC1=C(C#N)C2(CCCCC2)C(C#N)=C(N)N1`, the cytotoxicity is -4.6%.

As for `CC(=O)Nc1cccc(NC(=O)CSc2nnc(Cc3cccn3C)n2-c2ccc(F)cc2)c1`, the cytotoxicity is -6.9%.

Regarding `COc1ccccc1-c1cc(C(F)(F)F)nc(S(=O)(=O)CCCC(=O)Nc2cc(C)on2)n1`, the cytotoxicity was 38.2%.

As for `COc1ccc(C2=NOC(C(=O)NCC(C)C)C2)cc1` (stereo not given), the cytotoxicity is -14.9%.

Turning to `O=C(Oc1ccc(Br)cc1)C1CC(=O)N(c2ccc(F)cc2)C1` (stereo not given), the cytotoxicity is -2.4%.

Take `COc1ccc(Cl)cc1S(=O)(=O)N1CCN(C(=O)c2cc(OC)c(OC)c(OC)c2)CC1`: the cytotoxicity is -17%.

With `O=C(Nc1ccncc1)c1cccc(F)c1`, the cytotoxicity was -0.4%.
